For orientation: inhibition means the change of the read-out against control, counted positive when it falls.

Activity calls are given as the source filed them.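 How the source made its calls: active means inhibition above the hit cutoff set in the earlier primary screen (cut at about 27% in these data); inactive means the rest.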

Chain of Protein phosphatase methylesterase 1 (Homo sapiens) (Q9Y570 whole entry, looked up): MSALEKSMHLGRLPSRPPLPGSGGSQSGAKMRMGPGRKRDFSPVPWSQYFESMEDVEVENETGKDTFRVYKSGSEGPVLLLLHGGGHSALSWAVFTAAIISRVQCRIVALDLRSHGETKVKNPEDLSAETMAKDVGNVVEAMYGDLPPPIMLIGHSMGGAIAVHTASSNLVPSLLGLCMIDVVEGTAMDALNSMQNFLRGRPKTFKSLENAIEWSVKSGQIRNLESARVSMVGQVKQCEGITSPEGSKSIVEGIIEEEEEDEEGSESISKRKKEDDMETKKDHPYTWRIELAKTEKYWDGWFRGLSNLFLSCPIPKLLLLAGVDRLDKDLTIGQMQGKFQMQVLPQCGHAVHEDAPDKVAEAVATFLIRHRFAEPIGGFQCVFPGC

This test concerns the target Protein phosphatase methylesterase 1 (Homo sapiens) (UniProt Q9Y570). The experiment in a line: human PME-1 methylesterase inhibition confirmation – biochemical, fluorescence polarization, FP-Rh probe, triplicate (AID 2171).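 Further: 0% = enzyme with DMSO and 100% = wells lacking PME-1.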 The note with it: recombinant PME-1, FP-Rh probe fluorescence polarization; at 5.9 µM; active compounds read high. For orientation: In fluorescence polarisation assays a small probe gives low polarisation when free and higher when bound to something large.
In the case of `CCCCOC(=O)c1ccc(NC(=O)Nc2ccc(OC)c(OC)c2)cc1`, the inhibition was 14.7% (inactive).
The value for `COc1ccc(Nc2nc(NN)nc(C)c2[N+](=O)[O-])cc1` was 17.7% (inactive); that for `O=[N+]([O-])c1ccc(N/N=C/c2cccc(O)c2O)cc1` was 23.3% (inactive); that for `c1ccc2c(c1)OCCc1c-2[nH]c2ccccc12` was 21.9% (inactive).
Turning to `Cc1cccc(OCCn2cc(/C=N/NC(=O)c3ccncc3)c3ccccc32)c1`, the inhibition was 2.22% (inactive).
The value for `Cc1c(O)ccc(/C=N/Nc2nc(-c3cccnc3)nc3ccccc23)c1O` was 48.8% (active).
The value for `CN(c1ccccc1)S(=O)(=O)c1ccc(NC(=O)c2ccc(-c3ccccc3)cc2)cc1` was 59.7% (active); that for `O=[N+]([O-])c1ccccc1N/N=C/c1c[nH]c2ccccc12` was 42.3% (active).
The value for `Oc1ccc(/C=N/Nc2ccnc3cc(Cl)ccc23)cc1O` was 5.4% (inactive); that for `CC1Oc2ccccc2C=C1/C=N/Nc1ccc(C(=O)O)cc1` (stereo not given) was 34.8% (active); that for `c1cc2c3c(cccc3c1)NC1(CCC3(CC1)Nc1cccc4cccc(c14)N3)N2` was 0.95% (inactive).
In the case of `CN(C)c1ccc(NC(=O)Nc2ccc3snnc3c2)cc1`, the inhibition was 21% (inactive).
Turning to `COc1ccc(-c2cc(C(=O)N3CCN(C(=O)c4ccccc4F)CC3)[nH]n2)cc1`, the inhibition is 21.7% (inactive).
With `COc1ccc2ccccc2c1C(O)c1nccn1C` (stereo not given), the inhibition was 23.1% (inactive).
Regarding `COc1ccc2cc3c(N)c(C(=O)NCc4ccco4)sc3nc2c1`, the inhibition was 39.8% (active).
As to `COc1ccc2nc(N3C(=O)/C(=C/c4ccccc4)NC3=S)sc2c1`, the inhibition was 43.3% (active).
For `Cc1[nH]c2ccccc2c1/C=N/NC(=O)c1cc(-c2ccncc2)nc2ccccc12` the value was 23% (inactive); for `CCOc1cc(/C=C/c2ccc3cccc([N+](=O)[O-])c3n2)cc(Cl)c1O`, -9.78% (inactive).
For `COc1cccc(N=Nc2c(=O)[nH]n3c(=O)c4c([nH]c23)CCC4)c1` the value was 36.8% (active).
On to `CS(=O)(=O)N1N=C(c2ccccc2)CC1c1ccc2c(c1)OCO2` (stereo not given), for which the inhibition was -54.8% (inactive).
In the case of `Cn1c(=O)c(Nc2ccc(Cl)cc2)c2c3c(cccc31)C(=O)c1ccccc1-2`, the inhibition is 62.5% (active).
With `COc1ccc(N2CCN(C(=O)C3CCN(S(=O)(=O)c4ccc(F)cc4)CC3)CC2)cc1`, the inhibition was 59.1% (active).
The value for `CNc1ccc2c3c(cccc13)C(=O)N(C)C2=O` was 71.2% (active).
Regarding `Nc1nonc1-n1nnc(C(=O)N/N=C/c2c[nH]c3ccccc23)c1-c1ccccc1`, the inhibition was 25.4% (inactive).
For `Fc1ccc2nc(Nc3nc4cc5c(cc4s3)OCO5)sc2c1` the value was 2.53% (inactive).

The values above are taken from PubChem BioAssay.
